In all, about 5,500 compounds went through this assay and about 2,000 (36%) were called active. Roughly 18% stayed inconclusive and do not appear here. Cut-off read from the data, not from the text of the source: active = normalized growth mostly below about 0.91 (no sharp cut-off); inconclusive = no clear call, values can overlap the other calls; inactive = mostly above about 0.92. This is one part of the list.
Assay: chemical genetic growth profiling, strain panel (AID 1159580);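 note: tested at 20 µM; growth read once vehicle control cultures reached saturation at 30 °C; 1 = growth at the plate median or of vehicle wells; lower values mean less growth of the strain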
Conditions: growth OD
[1] = S. cerevisiae deletion strains, locus YAL013W, strain DEP1, hits give low values
[2] = S. cerevisiae deletion strains, locus YBR229C, strain ROT2, hits give low values
[3] = S. cerevisiae deletion strains, locus YDL101C, strain DUN1, hits give low values
[4] = S. cerevisiae deletion strains, locus YDL134C, strain PPH21, hits give low values
[5] = S. cerevisiae deletion strains, locus YDR150W, strain NUM1, hits give low values
[6] = S. cerevisiae deletion strains, locus YEL061C, strain CIN8, hits give low values
[7] = S. cerevisiae deletion strains, locus YGR078C, strain PAC10, hits give low values
[8] = S. cerevisiae deletion strains, locus YHR030C, strain SLT2, hits give low values
[9] = S. cerevisiae deletion strains, locus YHR087W, strain rtc3, hits give low values
[10] = S. cerevisiae deletion strains, locus YJL187C, strain SWE1, hits give low values
[11] = S. cerevisiae deletion strains, locus YJR043C, strain POL32, hits give low values
[12] = S. cerevisiae deletion strains, locus YJR075W, strain HOC1, hits give low values
[13] = S. cerevisiae deletion strains, locus YLR039C, strain RIC1, hits give low values
[14] = S. cerevisiae deletion strains, locus YLR058C, strain SHM2 (second series), hits give low values
[15] = S. cerevisiae deletion strains, locus YLR085C, strain ARP6, hits give low values
[16] = S. cerevisiae deletion strains, locus YLR262C, strain YPT6, hits give low values
[17] = S. cerevisiae deletion strains, locus YML094W, strain GIM5, hits give low values
[18] = S. cerevisiae deletion strains, locus YMR219W, strain ESC1, hits give low values
[19] = S. cerevisiae deletion strains, locus YMR263W, strain SAP30, hits give low values
[20] = S. cerevisiae deletion strains, locus YNL153C, strain GIM3, hits give low values
[21] = S. cerevisiae deletion strains, locus YNL298W, strain CLA4 (second series), hits give low values
[22] = S. cerevisiae deletion strains, locus YNL322C, strain KRE1, hits give low values
[23] = S. cerevisiae deletion strains, locus YNR030W, strain Alg12, hits give low values
[24] = S. cerevisiae deletion strains, locus YPL055C, strain LGE1, hits give low values
[25] = S. cerevisiae deletion strains, locus YPL241C, strain CIN2, hits give low values
[26] = S. cerevisiae deletion strains, locus YPR135W, strain CTF4, hits give low values
[27] = S. cerevisiae deletion strains, locus YMR307W, strain GAS1, hits give low values

Measured: normalized growth

FC(F)(F)c1ccc2[nH]c(=S)[nH]c2c1
inactive: [1] 0.995 | [2] 0.996 | S. cerevisiae deletion strains, locus YCL061C, strain MRC1, hits give low values 0.983 | [3] 0.983 | [4] 0.99 | [5] 0.986 | [6] 0.998 | [7] 0.982 | S. cerevisiae deletion strains, locus YGR229C, strain SMI1, hits give low values 1 | [8] 0.89 | [9] 0.999 | [10] 0.997 | [11] 0.986 | [12] 1.01 | [13] 0.952 | [14] 0.994 | [15] 0.955 | [16] 0.963 | [17] 0.905 | [18] 1 | [19] 1.02 | S. cerevisiae deletion strains, locus YNL128W, strain TEP1, hits give low values 0.993 | [20] 1 | [21] 0.979 | [22] 0.997 | [23] 0.977 | S. cerevisiae deletion strains, locus YOL006C, strain TOP1, hits give low values 0.997 | [24] 0.98 | [25] 0.966 | [26] 0.779

Cn1c(=S)[nH]c2cc(C(F)(F)F)ccc21
inactive: [1] 0.977 | [2] 0.987 | [3] 0.968 | [4] 0.979 | [5] 0.959 | [7] 0.975 | [8] 0.767 | [9] 1 | [10] 0.98 | [11] 0.978 | [12] 1.02 | [14] 0.974 | [17] 0.911 | [18] 0.987 | [19] 0.966 | [27] 0.718 | [20] 0.997 | [22] 0.998 | [23] 0.946 | [24] 0.866 | [25] 0.925 | S. cerevisiae strains, strain wild type, hits give low values 0.969
active: [6] 0.888 | [13] 0.538 | [15] 0.378 | [16] 0.733 | [21] 0.803 | [26] 0.617

O=c1[nH]c2cc(C(F)(F)F)ccc2n1-c1cc(C(F)(F)F)ccc1O
inactive: [1] 1.02 | S. cerevisiae deletion strains, locus YAL040C, strain CLN3, hits give low values 0.998 | S. cerevisiae deletion strains, locus YCL061C, strain MRC1 (second series), hits give low values 1.01 | [5] 1.01 | S. cerevisiae deletion strains, locus YDR363W, strain ESC2, hits give low values 1.01 | S. cerevisiae deletion strains, locus YER002W, strain NOP16, hits give low values 1.02 | [7] 1.03 | [27] 1.02 | S. cerevisiae deletion strains, locus YNL175C, strain NOP13, hits give low values 0.961 | S. cerevisiae deletion strains, locus YNL197C, strain WHI3, hits give low values 0.995 | S. cerevisiae deletion strains, locus YNL224C, strain SQS1, hits give low values 0.998 | S. cerevisiae deletion strains, locus YOR083W, strain WHI5 (second series), hits give low values 0.903 | [24] 1.01

Cc1ncc([N+](=O)[O-])n1CC(O)CCl (stereo not drawn)
inactive: S. cerevisiae deletion strains, locus YHR079C, strain IRE1, hits give low values 0.977 | S. cerevisiae deletion strains, locus YJL095W, strain BCK1, hits give low values 0.965 | S. cerevisiae deletion strains, locus YJR066W, strain TOR1, hits give low values 0.956 | S. cerevisiae deletion strains, locus YLR113W, strain HOG1, hits give low values 0.978 | S. cerevisiae deletion strains, locus YNL183C, strain NPR1, hits give low values 0.922 | S. cerevisiae deletion strains, locus YOR231W, strain MKK1, hits give low values 0.97 | S. cerevisiae deletion strains, locus YPL256C, strain CLN2, hits give low values 0.933

Reference: PubChem BioAssay AID1159580 (chemical genetic matrix, 2015)
